Compounds with a hit are over-represented: about 7.4% of the library has one in this group of screens.
Rab9 prom act = activators of Rab9 promoter; Huh7 Rab9 promoter-luciferase reporter, luminescence, 24 h; Potency, µM (top dose mostly 9.22 µM), for inactives: at the top dose activation, negative = inhibition, hits mostly activators; 320,000 tested, 2.8% active; further: % of control where 0% means no effect; nearly all actives have a fitted effect of over 60% in size
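Luminescence read-out: Huh7 cells stably expressing Rab9-luciferase, treated 24 h with compound at 37 °C, then lysed with luciferase reagent for 10 min at ambient before reading.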
FLuc counter = firefly luciferase modulation, counter-screen for miR-21 project. Potency, µM (titrated, usually from 57.5 µM), for the others: top-dose activity change, negative = inhibition, usual class: inhibitors. 360,000 tested, 6.9% active. P08659. purified FLuc, Km substrates, luminescence inhibition;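 further: plate controls were vehicle for no effect and reference inhibitor for full effect; nearly all actives have a fitted effect of over 55% in size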
Target sequence (P08659 whole entry, looked up): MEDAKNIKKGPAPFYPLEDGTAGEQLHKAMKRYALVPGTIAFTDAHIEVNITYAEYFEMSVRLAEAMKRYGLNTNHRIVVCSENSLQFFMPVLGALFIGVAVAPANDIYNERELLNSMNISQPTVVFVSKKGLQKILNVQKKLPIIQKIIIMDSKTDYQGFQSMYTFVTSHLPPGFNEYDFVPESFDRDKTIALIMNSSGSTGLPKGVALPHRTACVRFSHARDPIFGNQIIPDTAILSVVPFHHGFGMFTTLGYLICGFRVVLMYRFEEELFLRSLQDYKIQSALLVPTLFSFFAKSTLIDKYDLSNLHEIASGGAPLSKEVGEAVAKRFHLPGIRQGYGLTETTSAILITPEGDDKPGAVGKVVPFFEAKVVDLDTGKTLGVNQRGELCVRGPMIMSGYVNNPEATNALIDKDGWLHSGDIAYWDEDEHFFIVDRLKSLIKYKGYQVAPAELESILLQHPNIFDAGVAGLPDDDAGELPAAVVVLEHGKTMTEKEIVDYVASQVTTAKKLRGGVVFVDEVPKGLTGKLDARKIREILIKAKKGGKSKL
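Biochemical qHTS of compounds, final roughly 60 µM downward over six points, against 10 nM purified firefly luciferase using Km concentrations of substrates (10 uM D-luciferin, 10 uM ATP) in Tris acetate pH 7.5 buffer; luminescence output.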
NPC1 prom act = activators of NPC1 promoter | Huh7 NPC1 promoter luciferase reporter, 24 h | 320,000 tested, 2.4% active | Potency, µM (highest dose often 9.22 µM), without a hit: top-dose activation, usual class: activators; further: % of control where 0% means no effect; nearly all actives have a fitted effect of over 60% in size
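In 1536-well qHTS, Huh7 cells harboring an NPC1 promoter–luciferase construct received compound for 24 h; activation was quantified by luminescence following luciferase reagent addition.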
SMN2 splice up = increases expression of the SMN2 splice variant; HEK293 SMN2-luciferase splicing reporter, luminescence, 30-36 h; Potency, µM (top dose mostly 46.1 µM), without a hit: at the top dose activity change, positive = activation, usual class: activators; 210,000 tested, 2.8% active; further: % of control where 0% means no effect; nearly all actives have a fitted effect of over 55% in size
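HEK293 cells carry an SMN2 […]–luciferase reporter in which exon 7 inclusion puts luciferase in frame. Cells were plated 10-12 h before compound addition, then incubated 30-36 h at 37C. ONE-Glo luminescence was read; sodium butyrate at 4.5 mM final served as control.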
ELG1 genotox = genotoxicity induction in ELG1-luciferase HEK293T cells | HEK293T ELG1-luciferase reporter, luminescence, 16 h | Potency, µM (doses to about 46 µM), without a hit: at the top dose activity change, positive = activation, most hits filed as activators | 330,000 tested, 1.3% active | AID 504466; further: % of control where 0% means no effect; nearly all actives have a fitted effect of over 60% in size
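Genotoxic stress is detected as increased luminescence from luciferase-tagged ELG1 in HEK293T cells, measured with ONE-Glo after a 16 hr treatment at 37 °C.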
Active calls of the source: *; u = inconclusive; x = not tested or not shown; [ ] = dose if it differs, or a comment. The call rests on the fitted dose curve; in most records, active means well fitted curve in the direction sought with a large enough effect; inconclusive means small, poorly fitted or top-dose-only effect, or another doubt; inactive means no such curve, though single readings can be large; an effect the other way counts as inactive or inconclusive. Potency means the concentration at half of the fitted maximal effect.

SMILES	Rab9 prom act	FLuc counter	NPC1 prom act	SMN2 splice up	ELG1 genotox
Cc1ccc(-c2[nH]c3ccccc3c2SCCNC(=O)c2ccc(S(=O)(=O)N(C)C)cc2)cc1	x	-4.1%	x	-13.8%	x
CNC(=S)N/N=C/c1c(C)nn(-c2ccc(F)cc2)c1Cl	-4.0%	-2.6%	-2.9%	10.9%	15.1%
CCCc1ccc(C(=O)NNC(=O)c2ccc(Br)cc2)cc1	-0.5%	2.8%	-2.2%	-20.8%	-1.2%
Cc1ccsc1C(=O)N/N=C/c1ccc2c(c1)OCO2	0.631µM*	1.51µM*	0.708µM*	2.51µM*	2.31µM*
COC(=O)c1cc(Nc2cc(C)nc3ncnn23)cc(C(=O)OC)c1	-1.3%	5.2%	-1.2%	8.9%	1.6%
Clc1ccc(-c2nc(-c3ccccn3)no2)cc1Cl	0.562µM*	0.953µM*	0.316µM*	2.51µM*	u
COC(=O)C1CCN(C(=O)COC(=O)c2cc(-c3cccs3)nn2-c2ccccc2)CC1	-0.1%	1.0%	1.0%	x	2.2%
Cc1sc2nc3c4ccccc4c(NCc4ccco4)nn3c(=O)c2c1C	2.82µM*	7.57µM*	u	10µM*	7.08µM*
COC(=O)c1cccc(NC(=O)/C=C/c2ccc([N+](=O)[O-])cc2)c1	1.7%	2.39µM*	8.0%	-10.1%	-3.8%
COc1cccc(CN2CC(C(=O)NCCC3=CCCCC3)CCC2=O)c1 (stereo not drawn)	6.5%	-5.8%	1.8%	x	-0.2%[9.26 µM]
O=C(OCc1ccc(COC(=O)c2cccnc2Cl)cc1)c1cccnc1Cl	-7.0%	u	-4.6%	-4.1%	-3.5%
Cn1c(C(=O)NCCc2c[nH]c3ccccc23)cc2sccc21	u	12µM*	u	25.1%	14.6µM*
CCSc1ncc(/C=N/Nc2ccc(Cl)cc2)n1C	2.82µM*	3.01µM*	1.58µM*	20µM*	u
Cn1c(=N)n(CC(=O)O)c2ccccc21	-2.3%	0.2%	-3.4%	18.2%	-0.3%
Cc1ccc(NC(=O)c2sc3ncnc(N(C)C4CCCCC4)c3c2C)cc1	x	-6.5%	x	x	x
Cc1ccccc1OCc1nnc(SCC(=O)Nc2ccc(N3CCOCC3)cc2)n1C	5.5%	u	5.1%	x	13.2%
Cc1ccsc1/C=N/NC(=O)Nc1ccccc1	1.58µM*	2.69µM*	3.16µM*	15.8µM*	u
N/C(=N\OC(=O)c1ccc(Cl)cc1[N+](=O)[O-])c1cccnc1	u	23.9µM*	25.4%	x	u
CN(C)c1ccc(NC(=S)c2ccccn2)cc1	0.316µM*	0.0849µM*	u	0.501µM*	u
CCSc1ncc(/C=N/Nc2ccccc2)n1C	u	19µM*	u	14.1µM*	18.4%
Cc1cc(C)cc(NC(=O)CS(=O)(=O)c2cccc3nsnc23)c1	-0.4%	-3.4%	-2.5%	x	3.6%
C/C(CC(=O)Nc1ccccn1)=N\NC(=O)c1ccc(C)cc1	-4.1%	-13.6%	1.5%	-7.3%	2.8%
Cn1c(/N=C/c2cccs2)nc2ccccc21	-7.8%	1.07µM*	-1.6%	0.3%	2.1%
CCC(=O)Nc1cccc(C(=O)/C=C/c2cccs2)c1	u	12µM*	25.6%	-63.5%	11.9%
CCc1ccc(C(=O)COC(=O)c2cccnc2Cl)cc1	6.8%	0.426µM*	1.3%	19.8%	-2.3%
SMILES	Rab9 prom act	FLuc counter	NPC1 prom act	SMN2 splice up	ELG1 genotox
CCCCNc1c(-c2cccc(-c3ccc(OC)cc3)c2)nc2cc(C)ccn12	x	x	x	x	-8.4%
Cc1ccc(C(=O)N/N=C/c2cn(Cc3ccccc3)c3ccccc23)cn1	0.8%	12µM*	8.9%	x	-0.7%
CN1c2ccccc2C(=O)/C(=C\Nc2ccc(F)cc2F)S1(=O)=O	-1.1%	2.39µM*	2.1%	x	0.2%
Cc1cc(O)c(C(=O)/C=C/c2ccccc2Br)c(=O)o1	-18.2%	u	3.8%	x	12.1%
COc1ccccc1N1CCN(c2nc(-c3ccccc3)cc(C(F)(F)F)n2)CC1	-0.5%	0.4%	-0.9%	-12.1%	-4.2%
Cc1oc(-c2cccc(Cl)c2)nc1Cn1c(SCc2ccccc2F)nc2ccncc21	x	u	x	11.1%	x
CC(C)(C)c1cc(C(=O)N/N=C/c2cc3c(cc2Br)OCO3)n[nH]1	-2.1%	-6.5%	-11.3%	x	1.1%
CCn1c(SCc2nc3ccccc3s2)nnc1-c1ccccc1	1.0%	15.1µM*	3.1%	-3.3%	13µM*
CC(=O)Nc1ccc(N=Nc2c(C)[nH]n(C(N)=S)c2=O)cc1	u	15.1µM*	29.1%	42.6%	u
O=C(Nc1ccc(Br)cc1)c1ccc2ncsc2c1	0.355µM*	5.36µM*	0.398µM*	x	1.64µM*
